# According to the OligoGym collection:
# Legend:
# Test in all cases: pooled miR-30 sensor sort-seq; sequence = guide strand
# Conditions in all cases: shRNA
# ITFG1 = target: ITFG1
# ITGAM = target: ITGAM
# ITGA2 = target: ITGA2
# ITFG2 = target: ITFG2
# JAM3 = target: JAM3
# KCND2 = target: KCND2
# KCNJ4 = target: KCNJ4
# KCNJ11 = target: KCNJ11
# KCNK12 = target: KCNK12
# KCNK6 = target: KCNK6
# KCNRG = target: KCNRG
# KHDRBS3 = target: KHDRBS3
# KIF25 = target: KIF25
# KLF15 = target: KLF15
# KLF14 = target: KLF14
# KLC3 = target: KLC3
# KIR2DL5B = target: KIR2DL5B
# KPRP = target: KPRP
# KRT86 = target: KRT86
# L1TD1 = target: L1TD1
# Note: reference of the scale not given here.
sequence,measurement,setting,value
TTATCTTACGAGGACAGTCATT,sensor-assay potency score (higher = more potent),ITFG1,-1.41
TAATGTTTGATTTTGTCCCCAG,sensor-assay potency score (higher = more potent),ITFG1,-0.0623
TTACACTCAAATACATTCCTTG,sensor-assay potency score (higher = more potent),ITGAM,0.424
TACTTGTAGTGGTCAATGCTGG,sensor-assay potency score (higher = more potent),ITFG1,-0.574
TATTGATGCTGCATGACCCGAC,sensor-assay potency score (higher = more potent),ITGAM,0.154
TATACATGATATAAGGTCCAGG,sensor-assay potency score (higher = more potent),ITFG1,-0.949
TTCTGTTGGAATACTAGCGATT,sensor-assay potency score (higher = more potent),ITGA2,-0.717
TTGTCGGACATCTAGGACTAGA,sensor-assay potency score (higher = more potent),ITGA2,-0.587
TTTCGTAGCACTTCGTCGCCCA,sensor-assay potency score (higher = more potent),ITGA2,0.484
TATCGTTATCAACGTCTCCGAG,sensor-assay potency score (higher = more potent),ITFG2,-0.305
TAACGTATCGTTATCAACGTCT,sensor-assay potency score (higher = more potent),ITFG2,0.345
TAGATCACCATTGAAATCCATA,sensor-assay potency score (higher = more potent),ITFG1,-0.916
TTTGATGTTGCCAATTAGGTGA,sensor-assay potency score (higher = more potent),ITFG2,-0.267
TAGCACTTCGTCGCCCACCAGA,sensor-assay potency score (higher = more potent),ITGA2,-1.01
TACACAGACACCTTCCCGCTGG,sensor-assay potency score (higher = more potent),ITFG2,-0.00421
TTTTTCTCTATCATCTGCTTTC,sensor-assay potency score (higher = more potent),ITFG1,-0.602
TTCATGTCTGAATCCACTCTGG,sensor-assay potency score (higher = more potent),ITGAM,0.203
TAGGTGAGTGGAGACATTCTTG,sensor-assay potency score (higher = more potent),ITFG2,-0.555
TTGATGTACCAGTCAAACGAGA,sensor-assay potency score (higher = more potent),ITGAM,-0.909
TTTTCATCCACTTGGAAGCGGA,sensor-assay potency score (higher = more potent),ITFG2,-0.742
TTTCTTGAGGGACACCAGCTGC,sensor-assay potency score (higher = more potent),ITFG2,-0.971
TACTTCTGTCCCATCAACCGGC,sensor-assay potency score (higher = more potent),ITGA2,0.167
TTGCATATTGAATTGCTCCGAA,sensor-assay potency score (higher = more potent),ITGA2,0.0822
TAGGTCTGAACTTTGCACTGAA,sensor-assay potency score (higher = more potent),ITGA2,-0.0543
TTATACACAGACACCTTCCCGC,sensor-assay potency score (higher = more potent),ITFG2,0.0194
TAGAGTAAGAAGAGTAGTGGTC,sensor-assay potency score (higher = more potent),JAM3,0.457
TAGCAGAGGTATGTGCACGTGC,sensor-assay potency score (higher = more potent),JAM3,-0.388
TTACTGAGTAAACCATTCCGTT,sensor-assay potency score (higher = more potent),KCND2,-1.06
TTGTGTCGTCGTGAACAGCAGG,sensor-assay potency score (higher = more potent),KCND2,-0.722
TCGCGCACCGAAATGACCGCGT,sensor-assay potency score (higher = more potent),KCNJ4,-0.495
TTACTCTCCTGCAGCTCCCGGG,sensor-assay potency score (higher = more potent),KCNJ4,-0.832
TTGCGTACCACCTGCATGTGGA,sensor-assay potency score (higher = more potent),KCNJ11,-0.169
TTGAGCACCTGCTTGATGAGGA,sensor-assay potency score (higher = more potent),KCNK12,0.236
TTGACGGTGTTGCCAAACTTGG,sensor-assay potency score (higher = more potent),KCNJ11,-1.46
AGTAAATGCAGCACACGCCGAG,sensor-assay potency score (higher = more potent),KCNK12,-1.04
TAGACTGTGACCAGCACCTTGT,sensor-assay potency score (higher = more potent),KCNK6,-0.385
TCCTCATCCGCATTGAAACTGG,sensor-assay potency score (higher = more potent),KCNK6,-1.46
TAGGTCTTGTGAAAACGTGAGT,sensor-assay potency score (higher = more potent),KCNJ4,-0.691
TCTCGTAGCAGAAGGCACTGGG,sensor-assay potency score (higher = more potent),KCNJ4,0.705
TTGTTCATGATGCCCAGCGCGC,sensor-assay potency score (higher = more potent),KCNK12,-1.54
ATGAAGGAGTCGATGACGCAGC,sensor-assay potency score (higher = more potent),KCNJ4,-1.02
TAGTCGGTGTGGGAGCTGGCAG,sensor-assay potency score (higher = more potent),KCNK6,-1.57
ACATGGTAGATGATCAGCGGGG,sensor-assay potency score (higher = more potent),KCNJ11,-0.798
TACATGGCCGAGGCGCAGCAGG,sensor-assay potency score (higher = more potent),KCNK12,-1.41
TTGAAGAACAGGATGGTCCCAG,sensor-assay potency score (higher = more potent),KCNK12,0.312
TTCTGCAGCAGCGCCAGCGACA,sensor-assay potency score (higher = more potent),KCNK12,-1.81
TAGAAGGCATCCAAGAAGCTCC,sensor-assay potency score (higher = more potent),KCNK6,-0.185
TTAGCAAGCACGACCCGCCCCA,sensor-assay potency score (higher = more potent),KCNK6,-0.345
TAGGAGATGTTGTCCAGCGGGA,sensor-assay potency score (higher = more potent),KCNJ4,-0.546
TTATTGACAACGGAGAAGGCAG,sensor-assay potency score (higher = more potent),KCNJ11,-0.854
TGGAGGTCGGACACGTGGCGGA,sensor-assay potency score (higher = more potent),KCNK6,-1.12
TAGCGCTGCGACTTGTTGCTCA,sensor-assay potency score (higher = more potent),KCNJ4,0.0555
TCGAGCGCCGAGAAGACTGTGG,sensor-assay potency score (higher = more potent),KCNK12,-0.801
TCGCTGGCCAGGTAGGAGCTGC,sensor-assay potency score (higher = more potent),KCNJ4,-1.22
AAGAGGTTGAAGAACAGGATGG,sensor-assay potency score (higher = more potent),KCNK12,-0.732
AAAACGTGAGTAGTCCACCTTG,sensor-assay potency score (higher = more potent),KCNJ4,-0.537
TTGGAGTAGTCCACAGAGTAAC,sensor-assay potency score (higher = more potent),KCNJ11,-1.69
TAAAGCAGAAGTAGAAGGCATC,sensor-assay potency score (higher = more potent),KCNK6,-0.372
TTGATGAGGATGGAGATGACGT,sensor-assay potency score (higher = more potent),KCNK12,-0.352
ATGCTTGCTGAAGATGAGGGTC,sensor-assay potency score (higher = more potent),KCNJ11,-1.14
TTGTAGTGGCTCTTCTCCTCGA,sensor-assay potency score (higher = more potent),KCNJ4,-0.739
TTGTGTACCCATAGCCCACGGT,sensor-assay potency score (higher = more potent),KCNK6,-0.627
TTGAGGTGCGAACGGCGGCAGC,sensor-assay potency score (higher = more potent),KCNK12,-1.57
TTGACGCACACGCTGCGCGGGT,sensor-assay potency score (higher = more potent),KCNK12,-0.763
TCATCCGCATTGAAACTGGCAG,sensor-assay potency score (higher = more potent),KCNK6,-0.75
TCGGAGCCTGGCTTCGTGCGGC,sensor-assay potency score (higher = more potent),KCNK6,-0.634
TTGGCCGTTCTTCTTGACGAAG,sensor-assay potency score (higher = more potent),KCNJ4,-1.51
TCGTTGAGGTGCGAACGGCGGC,sensor-assay potency score (higher = more potent),KCNK12,-1.1
TAGTCCACCTTGTAGTGGCTCT,sensor-assay potency score (higher = more potent),KCNJ4,-0.556
AAGGCATCCAAGAAGCTCCAGG,sensor-assay potency score (higher = more potent),KCNK6,-0.209
TTGCTGGTGCGACTCCGGCTGG,sensor-assay potency score (higher = more potent),KCNK6,-1.34
TATGATGATAGTCTCTGGTTTT,sensor-assay potency score (higher = more potent),KCNRG,-0.744
TATAGCATTCAGTTTTGTCTTC,sensor-assay potency score (higher = more potent),KCNRG,0.0468
TAGTCCACTCTTCTTGCCCGTA,sensor-assay potency score (higher = more potent),KHDRBS3,-0.553
TAATTCCTAAGTCACTCTGTGG,sensor-assay potency score (higher = more potent),KIF25,-1.49
AGAATCACCAGTAACTTCGCAT,sensor-assay potency score (higher = more potent),KIF25,-0.565
TATCTAGTTCTCTCACACCCAG,sensor-assay potency score (higher = more potent),KLF15,-0.809
TTGTAATAGGCTTTGGTGCAGC,sensor-assay potency score (higher = more potent),KLF14,-0.333
TTGTACAGCTCTTCCGCTTGTT,sensor-assay potency score (higher = more potent),KLC3,0.24
TTGATACTTGTTCTGTTTCAGG,sensor-assay potency score (higher = more potent),KLC3,-0.751
AAACTTCTTGTCGCAGTCGAGC,sensor-assay potency score (higher = more potent),KLF14,-1.65
TATATTTTTATGAAGGACCAAA,sensor-assay potency score (higher = more potent),KLF15,-0.999
TTGAAGAGTTTCCTGTGACAGA,sensor-assay potency score (higher = more potent),KIR2DL5B,-0.517
TACATGGGAGCTAGCAACCCGG,sensor-assay potency score (higher = more potent),KIR2DL5B,-1.49
TTTGTACTTGTTCTGGTCCCGG,sensor-assay potency score (higher = more potent),KLC3,-0.559
TTCTTTGTACTTGTTCTGGTCC,sensor-assay potency score (higher = more potent),KLC3,-0.164
TTTTGTTGTAGAGCTCAGGGAC,sensor-assay potency score (higher = more potent),KIR2DL5B,0.231
TTTGGTGTACATCTTGCTGCAG,sensor-assay potency score (higher = more potent),KLF15,0.126
TTGAGTGACATGGCTCTCTTCA,sensor-assay potency score (higher = more potent),KLC3,-0.297
TCTTTGTACAGCTCTTCCGCTT,sensor-assay potency score (higher = more potent),KLC3,-0.542
TGGATCTGCAGCAACACTGGGA,sensor-assay potency score (higher = more potent),KLF15,-0.384
TATCTGGATGATAGGTTGGGTG,sensor-assay potency score (higher = more potent),KLF14,-1.33
TTTCTTTGTACAGCTCTTCCGC,sensor-assay potency score (higher = more potent),KLC3,-0.28
TTGAGGTGCGACGACTTGTAAT,sensor-assay potency score (higher = more potent),KLF14,-1.63
TTCTTGTCGCAGTCGAGCCAGT,sensor-assay potency score (higher = more potent),KLF14,-1.02
AAACTCTTCAATCTCCTCCAGG,sensor-assay potency score (higher = more potent),KLF15,-0.475
TAGGCTTTGGTGCAGCCCGGGA,sensor-assay potency score (higher = more potent),KLF14,-1.12
ATCTTGGAGAGTGAGCTGCTGC,sensor-assay potency score (higher = more potent),KLC3,-1.26
TTGGTGTACATCTTGCTGCAGC,sensor-assay potency score (higher = more potent),KLF15,-0.584
TTGTACTTGTTCTGGTCCCGGT,sensor-assay potency score (higher = more potent),KLC3,-0.388
TAAACTTCTTGTCGCAGTCGAG,sensor-assay potency score (higher = more potent),KLF14,-0.734
TTCTTTGTACAGCTCTTCCGCT,sensor-assay potency score (higher = more potent),KLC3,-0.475
ACAAGCAGTGGGTCACTCGGGT,sensor-assay potency score (higher = more potent),KIR2DL5B,-0.672
TTGGTCAGGTGGTCGCTCCGGG,sensor-assay potency score (higher = more potent),KLF14,-0.324
TAAACCTGTCAAAACAAGCTAG,sensor-assay potency score (higher = more potent),KLF15,-0.421
TATTTTATGTGGATGGACCTAT,sensor-assay potency score (higher = more potent),KLF15,0.313
ATAGGCTTTGGTGCAGCCCGGG,sensor-assay potency score (higher = more potent),KLF14,-0.764
TCGCAGTCGAGCCAGTCGCAGG,sensor-assay potency score (higher = more potent),KLF14,-1.84
TAGCACTAAAGTTCTGGCCTTG,sensor-assay potency score (higher = more potent),KLF15,-0.309
TCTCGCACACAGGACACTGGTA,sensor-assay potency score (higher = more potent),KLF15,-0.647
TAACATTGCCATGTCCCTCTGG,sensor-assay potency score (higher = more potent),KLF15,0.313
TTCTGTTTCAGGTAGGCTGAGG,sensor-assay potency score (higher = more potent),KLC3,-0.432
TACTCGATCATATCTGGATGAT,sensor-assay potency score (higher = more potent),KLF14,-0.368
TTAAATTTCAAATTTACACAAA,sensor-assay potency score (higher = more potent),KLF15,-0.919
ATATCTGGATGATAGGTTGGGT,sensor-assay potency score (higher = more potent),KLF14,-0.162
TTGGAGAGTGAGCTGCTGCGGC,sensor-assay potency score (higher = more potent),KLC3,-0.586
TTTCTGTATAACAAACTGGAGC,sensor-assay potency score (higher = more potent),KPRP,-1.23
AATCTCAACAGGACACCTCTGT,sensor-assay potency score (higher = more potent),KPRP,0.644
TTTATTGGAAACACAGAGTGAA,sensor-assay potency score (higher = more potent),KRT86,0.556
TTGAATTTCCATTAAGACCTTA,sensor-assay potency score (higher = more potent),L1TD1,0.102
